Rows were chosen to be rich in hits. Some 9.3% of all compounds tested hit in one or more screens of this group.
Vaccinia Venus = vaccinia inhibition (Venus reporter); Vaccinia virus Venus reporter expression, fluorescence; Potency, µM (doses to about 36.5 µM), for inactives: at the highest dose activity change, negative = inhibition, most hits filed as inhibitors; 330,000 compounds, 0.46% hits; AID 720580; calls by dose curve; tested in A549 cells; note: potency is the fitted concentration of half-maximal effect; nearly all actives have a fitted effect of over 30% in size
HCMV antiviral = blocks human cytomegalovirus replication | HFF cells, HCMV-luciferase reporter, 72 h; active compounds read low | activity change, negative = inhibition, % at 57.5 µM | 410,000 compounds, 4.5% hits | AID 1259415; in the data active = activity change below about -60%; inconclusive = no clear call, values can overlap the other calls; inactive = above about -39%
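Human foreskin fibroblasts infected with luciferase-reporter HCMV at MOI 1 PFU/cell, compounds at two doses. Luciferase measured 72 h post infection; normalized to buffer-only basal and Salinomycin (10uM) controls.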
HCV inh = HCV inhibition. AID 651820. 340,000 compounds, 3.4% hits. Huh7.5.1 HCVcc-Cre infection, luciferase reporter, 44 h. Potency, µM (titrated, usually from 41.8 µM), for the others: at the highest dose activity change, negative = inhibition, hits mostly inhibitors; note: potency is the fitted concentration of half-maximal effect
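Infectious HCV cell culture screen: compound-treated cells (1,000/well, pre-plated 4 h) are infected with HCVcc-Cre at roughly 0.5 moi and grown 44 h. Infection is quantified by luciferase signal after 15 min substrate incubation at room temperature.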
FMDV antiviral = antivirals against foot and mouth disease virus; FMDV antiviral cell-based qHTS; 410,000 compounds, 1.2% hits; Potency, µM (highest dose often 57.9 µM), for the others: top-dose activity change, negative = inhibition, hits mostly inhibitors; AID 1159524; calls by dose curve; tested in HEK293T cells; note: read-out not given here; potency is the fitted concentration of half-maximal effect; nearly all actives have a fitted effect of over 45% in size
Sm TGR inh = inhibitors of Schistosoma mansoni thioredoxin glutathione reductase. Q962Y6. purified TGR, DTNB reduction, TNB absorbance 405 nm. Potency, µM (top dose mostly 114 µM), for the others: top-dose activity change, negative = inhibition, most hits filed as inhibitors. 360,000 compounds, 3% hits; note: potency is the fitted concentration of half-maximal effect; nearly all actives have a fitted effect of over 60% in size
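TGR 20 nM + NADPH 100 uM (dispensed conc.), cpd preinc 15 min RT; start with NADPH (500 uM addition) then DTNB (15 mM addition). Kinetic TNB absorbance, 405 nm filter. Four-parameter Hill fit across titration.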
Vaccinia mCherry = vaccinia inhibition (mCherry reporter); 310,000 compounds, 0.63% hits; AID 720579; Potency, µM (top dose mostly 36.5 µM), inactives show top-dose activity change, negative = inhibition, most hits filed as inhibitors; Vaccinia virus mCherry reporter infection, fluorescence; calls by dose curve; tested in A549 cells; note: potency is the fitted concentration of half-maximal effect; nearly all actives have a fitted effect of over 35% in size
Active calls of the source: *; i = inactive; u = inconclusive; x = no result shown; ! = not active in a repeat; [ ] = another dose, or the depositor's remark. Unless noted, calls come from the whole dose curve; as a rule, active = well fitted curve in the direction sought with a large enough effect; inconclusive = small, poorly fitted or top-dose-only effect, or another doubt; inactive = no such curve, though single readings can be large; an effect the other way counts as inactive or inconclusive. % is set by controls: 0 for no effect and ±100 for the full control effect.

SMILES	Vaccinia Venus	HCMV antiviral	HCV inh	FMDV antiviral	Sm TGR inh	Vaccinia mCherry
O=C1CSc2ccc(C(=O)NCC(c3ccco3)N3CCCCC3)cc2N1 (stereo not given)	-3%	-15	0%	-2%	-35%	i
COc1ccc(Cl)cc1C(=O)Nc1ccc(NC(C)=O)cc1	-13%	x	u	8%	3%	-20%
CCCNCCC(c1ccco1)c1ccccc1OC (stereo not given)	x	-21	-16%	-5%	-8%	x
CC(=O)c1ccc(Oc2cc(C)nc(NCc3ccccc3)n2)cc1	-25%	-33	13µM*	-29%	-2%	-14%
COc1ccc(NC(=O)Cn2c(=O)n(-c3ccc(OC)c(OC)c3)c(=O)c3ccccc32)cc1	0%	35	x	1%	0%	3%
O=C(CNc1cc(S(=O)(=O)N2CCCC2)ccc1OCC(F)(F)F)Nc1ccc(SC(F)F)cc1	u	-63*	u	-24%	4%	u
Cc1ccc(C)c(NC(=O)CSc2nnc(CNC(=O)c3ccco3)o2)c1	-12%	-11	-1%	-7%	0%	i
COc1ccc(C2CC(C(F)(F)F)n3nc(C(=O)NCc4c(C)nn(C)c4C)c(Cl)c3N2)cc1 (stereo not given)	u	-86*	u	x	-1%	u
COc1ccc(OC)c2c(/C=C/c3c(C)[nH]c4ccccc34)ccnc12	-22%	x	x	x	x	13µM*
CCOc1cc(C(N)=O)cc(Cl)c1OCc1ccccc1	-22%	-10	13µM*	14%	x	-8%
Cc1cccc(OCC(=O)N/N=C\c2cc3c(cc2[N+](=O)[O-])OCO3)c1C	-12%	-24	11µM*	-15%	-1%	-22%
COc1ccc(Cl)cc1N1Cc2ccccc2C1	-13%	-1	-2%	-21%	45µM*	-14%
CCCn1c(N)c(N(CCOC)C(=O)CSCC(=O)Nc2ccc(C)cc2)c(=O)[nH]c1=O	x	-5	5%	-4%	4%	x
CC1(C)CC(=O)C/C(=N/NC(=O)C2CCN(S(=O)(=O)c3cccs3)CC2)C1	x	-25	19%	-15%	-12%	x
CO/N=C/C(C#N)=C/c1cc(C(=O)c2ccccc2)cn1C	-9%	-26	10µM*	-3%	0%	-20%
COc1ccc(/C=c2/sc3n(c2=O)C(c2ccccc2OC)C2=C(N=3)c3ccccc3CC2)cc1O (stereo not given)	x	-64*	u	-11%	-13%	x
Cc1ccccc1-c1nc(CS(=O)(=O)CC(=O)Nc2c(C)cccc2C)c(C)o1	-20%	-78*	x	-30%	u	-21%
Cc1ccc(C)c(N2CCN(CCCNC(=O)CCC(=O)N3CCOc4ccc(Cl)cc43)CC2)c1	x	-83*	x	x	-2%	x
Cc1cc(C)c(NC(=O)COC(=O)Cn2nc(-c3ccccc3)oc2=O)c(C)c1	-6%	101	11%	-2%	x	-13%
CC(C)CCN1C(=O)CSCC1(C)C(=O)Nc1ccc2c(c1)OCCO2 (stereo not given)	3%	18	x	-16%	x	-10%
COc1ccc(Br)cc1C(C[N+](=O)[O-])c1c(N)n(C)c(=O)n(C)c1=O (stereo not given)	x	-100*	4µM*	u	-20%	x
NNC(=O)c1csc(-c2ccccc2)n1	-9%	12	7%	24%	1%	-9%
CC(=O)O[C@@H]1C[C@H]2C(C)(C)C(=O)C=C[C@]2(C)[C@H]2CC[C@@]3(C)[C@H](c4ccoc4)OC(=O)[C@H]4O[C@]43[C@@]21C	u	-79*	u	16µM*	-7%	7.9µM*
CC(C)(C)C(=O)Nc1ccc(NC(=O)c2ccco2)nc1	-6%	-96*	10%	6.3µM*	-8%	-8%
COc1ccc(S(=O)(=O)NCC(c2ccco2)S(=O)(=O)c2ccc(C)cc2)cc1C (stereo not given)	-14%	-14	x	69%	0.79µM*	-16%
SMILES	Vaccinia Venus	HCMV antiviral	HCV inh	FMDV antiviral	Sm TGR inh	Vaccinia mCherry
CC(C)(C)NC(=O)c1cc(Cl)ccc1[N+](=O)[O-]	-9%	-10	-22%	-20%	-2%	-2%
COc1ccc(C=CC(=O)c2c(OC)cc(OC)c(OC)c2O)cc1	u	0	-26%	18µM*	x	u
CCC(C)c1ccc2oc(-c3ccc(NC(=O)Cn4cnc5c(=O)n(C)c(=O)n(C)c54)cc3)nc2c1 (stereo not given)	x	-73*	u	14%	4%	x
O=S(=O)(c1ccccc1)N1N=C(c2ccc(O)cc2)CC1c1ccco1 (stereo not given)	x	u	10µM*	u	-4%	x
C=CCn1c(CSc2ccccc2[N+](=O)[O-])n[nH]c1=S	-8%	66	7%	3%	-19%	-12%
O=C(N/N=C(\c1ccccc1)c1ccccn1)c1ccccc1Cl	u	-114*	u	u	-1%	2.5µM*
O=C(N/N=C\C=C\c1ccco1)C1COc2ccccc2O1 (stereo not given)	-6%	24	18%	0%	3.2µM*	-19%
CCn1c(CNc2ccccc2Cl)nnc1SCC(=O)OC1CCCCC1	-13%	11	-5%	x	5%	u
CC(=O)n1cc([C@H]2C=C(C(N)=O)O[C@@H](OCc3ccc(CO)cc3)C2)c2ccccc21	-6%	10	2.8µM*	0%	x	i
Cc1ccccc1-c1nc(CS(=O)CC(=O)NCCN2CCOCC2)c(C)o1 (stereo not given)	1%	-13	14%	-21%	-35%	-24%
NC(=O)c1cccc(-c2cc(Nc3ccc(OC(F)(F)F)cc3)ncn2)c1	u	u	u	u	2%	i
COC(=O)C1CC(C(=O)OC)C2C(C(=O)OC)CC(C(=O)OC)C12 (stereo not given)	-7%	-2	8%	-12%	x	i
N#Cc1cccc(NC(=O)COc2ccc(-n3ccnc3)cc2)c1	x	-26	u	28µM*	-1%	x
O=C(/C(=C/O)N=Nc1ccc(Cl)cc1)c1ccncc1	u	-6	u	32µM*	3%	x
COc1cccc(-n2c(/C=C\c3ccc(Cl)cc3)nc3ccccc3c2=O)c1	-7%	u	x	u	9%	-4%
CC(C)C1C(=O)N(Cc2cn(CC3CCCCC3)nn2)CCS(=O)(=O)N1Cc1ccc(-c2ccc(Cl)cc2)cc1 (stereo not given)	u	-12	x	-26%	x	10µM*
COc1ccccc1-n1cnc2cc(C(=O)NCc3ccco3)ccc21	-21%	-13	u	4%	40µM*	x
O=C(Nc1cccc2nsnc12)c1ccc(-c2cccc(Cl)c2)o1	2%	-9	-17%	4%	6.3µM*	x
O=c1[nH]c2ccccc2n1C1CCN(C(CCc2ccccc2)c2nnnn2C2CCCCC2)CC1 (stereo not given)	u	-91*	x	28µM*	x	u

Screening results as filed in PubChem.
